The source of these data is PubChem BioAssay AID1209 (Sanford-Burnham Center for Chemical Genomics, 2008).

The structures appear in SMILES notation. The campaign covered roughly 190,000 compounds. About 810 (0.43%) were called active. The sample holds actives, similar compounds and a random draw of the others, so the mix is not that of the screen. A number with no mark means an inactive call. No stated cut-off is given here; in the data, active means inhibition above about 50%; inactive means the rest.

The target in the assay is Mannose-6-phosphate isomerase (Homo sapiens) (UniProt P34949). Briefly: inhibitors of human PMI, primary screen, biochemical, fluorescence intensity, coupled assay (AID 1209).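 Further: plate controls were DMSO vehicle for no effect and wells lacking substrate for full effect.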 The following applies: purified PMI enzyme, at 20 µM, stronger effect = higher value.
Sequence of Mannose-6-phosphate isomerase (Homo sapiens) (P34949 whole entry, looked up): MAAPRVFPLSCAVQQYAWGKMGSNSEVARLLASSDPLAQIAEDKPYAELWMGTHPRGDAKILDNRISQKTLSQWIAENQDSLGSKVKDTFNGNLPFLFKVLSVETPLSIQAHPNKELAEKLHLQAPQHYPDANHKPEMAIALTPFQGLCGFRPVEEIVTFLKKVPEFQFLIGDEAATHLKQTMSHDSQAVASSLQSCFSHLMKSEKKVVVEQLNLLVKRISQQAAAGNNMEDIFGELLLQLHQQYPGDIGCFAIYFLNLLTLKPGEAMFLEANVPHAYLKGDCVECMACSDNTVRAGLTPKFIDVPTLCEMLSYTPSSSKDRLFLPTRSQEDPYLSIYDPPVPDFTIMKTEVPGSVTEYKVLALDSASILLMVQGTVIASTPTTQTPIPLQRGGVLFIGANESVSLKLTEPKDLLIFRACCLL
On to `CCn1c(C)nc2cc(C(=O)N/N=C/c3cccc(OC)c3O)ccc21`, for which the inhibition is 5.6%. As to `O=C(CSc1nc2ccccc2c(=O)[nH]1)c1ccc(O)cc1O`, the inhibition is -5.9%. For `CCOC(=O)c1c(C)oc2c1c(C(c1cccnc1)N1CCOCC1)c(O)c1ccccc12` (stereo not drawn), the inhibition was 22.6%.

Consider `CCOC(=O)C1CCN(S(=O)(=O)c2ccc(CC)cc2)CC1`, for which the inhibition is -5.3%.

In the case of `Cc1nnc(N/N=C/c2ccc(-c3ccc(Br)cc3)o2)n1N`, the inhibition is -11.5%. Then `CCc1ccc(C(=O)COC(=O)c2nn(C)c(=O)c3ccccc23)cc1`, with -3.7%; and `COc1ccc(/C=N/NC(=O)CCN2CCN(c3ccccc3)CC2)c(OC)c1OC`, with -3.2%; and `COCCN=C1Sc2nc3ccc(C)cc3cc2CN1Cc1ccco1`, with -63.1%. Then `Oc1ccc(/C=N/NC(=S)Nc2cccnc2)c(O)c1`, with -1.2%; and `COc1ccc(CC(=O)NCc2ccc3c(c2)cc(C)n3C)cc1OC`, with 6.1%; and `CN(C)c1cc(N/N=C\c2ccccc2)nc(N(C)C)n1`, with 59.2% (active). To `CCOC(=O)N1CCN(Cc2ccc(F)cc2F)CC1` belongs -1.3%.

With `CCOC(=O)c1c(C)oc2c1c1c(c3ccccc32)OCN(Cc2cccnc2)C1`, the inhibition was 71.9% (active). As for `COc1ccc(/C=N/Nc2cc(N3CCCC3)nc(N3CCCC3)n2)cc1`, the inhibition was 32%.

As to `Cc1ccc(C(=O)c2c(NC(=O)c3ccccc3C)sc(C)c2C)cc1`, the inhibition was 12.9%. To `O=S(=O)(c1ccc(Cl)cc1)c1cnc2ccccc2n1` belongs -6.4%; to `Cc1cc2nn(-c3cccc4ccccc34)nc2cc1NC(=O)c1cccs1`, 12.3%. Then `Cc1ccc(/C=C/C(=O)CCC(=O)O)cc1`, with -0.7%; and `COc1ccc(OC)c(-c2nnc(NC(=O)C(C)Sc3nncn3C)s2)c1` (stereo not drawn), with 97.9% (active). `CCn1c(SCC(=O)N2CCCc3ccccc32)nnc1-c1ccoc1C`: the inhibition was -2.9%. As for `O=[N+]([O-])c1ccc2c(c1Nc1ccccc1)=NC1(CCCCC1)N=2`, the inhibition is 46.2%. To `Cc1ccc(-c2nnc3n2N=C(c2ccc(Br)cc2)CS3)cc1` belongs -12.4%; to `Cc1ccc(C(CC(=O)c2ccco2)SCCO)cc1` (stereo not drawn), 88.3% (active); to `CC(C)c1ccc(S(=O)(=O)/N=C2/C=CC(=O)c3ccccc32)cc1`, 34.5%. For `COc1ccc(N/C=C2\CCOC2=O)cc1`, the inhibition is -13%. With `CCCC(=O)OCCNc1cc(SCCC(=O)OC)c2nonc2c1[N+](=O)[O-]`, the inhibition is 81.2% (active).

As to `O=[N+]([O-])c1cc(-c2ncccn2)cs1`, the inhibition is -13.4%. `CC(C)CNC(=S)N(Cc1ccco1)Cc1cc2cc3c(cc2[nH]c1=O)OCCO3`: the inhibition was 19.9%. For `O=C(c1nn2c(C(F)(F)F)cc(-c3cccs3)nc2c1Cl)N1CCCc2ccccc21`, the inhibition is -11.4%. Then `CCCCCc1nc2sc3c(c2c(=O)n1N)CCC3`, with -5.8%; and `CCc1c(C)sc(NC(=O)Cn2nc(C)c([N+](=O)[O-])c2C)c1C(N)=O`, with 53.3% (active). Then `Fc1ccc(C2CCCN2Cc2nc(Cc3ccccc3)no2)cc1` (stereo not drawn), with -7%; and `CCOC(=O)C1CCN(CCC(=O)Nc2ccc(Cl)cc2)CC1`, with 7.1%.

On to `Cc1nccn1CC(=O)N/N=C/c1cccc(O)c1`, for which the inhibition is 7.9%. In the case of `Oc1c(Br)cc(Br)cc1C=NCc1ccc(F)cc1`, the inhibition was -4.2%.

Turning to `Clc1cccc(-c2nnc3sc(-c4ccc5c(c4)OCO5)nn23)c1`, the inhibition is 9.8%. Then `COc1ccc(N=c2sc3ccccc3n2C)cc1`, with 5.6%; and `O=C(OCC1O[C@@H](OC(=O)c2cc(O)c(O)c(O)c2)[C@@H](OC(=O)c2cc(O)c(O)c(O)c2)[C@@H](OC(=O)c2cc(O)c(O)c(O)c2)[C@@H]1OC(=O)c1cc(O)c(O)c(O)c1)c1cc(O)c(O)c(O)c1` (stereo partly drawn), with 57.2% (active); and `CCN(CC)Cc1c(O)ccc2c(=O)c(-c3ccc4c(c3)OCCO4)coc12`, with 5.6%. Then `O=S1(=O)NC(=NCCc2ccccn2)c2ccccc21`, with -7.8%; and `COc1ccc(/C=N/NC(=O)c2nn(-c3ccc(Cl)cc3)c(=O)c3c(N)scc23)cc1`, with 50.7% (active); and `CNc1ccc2nnc(C(F)(F)C(F)(F)C(F)(F)F)n2n1`, with -0.7%.

For `O=C(CN1CCN(Cc2ccccc2)CC1)N1CCCCCC1`, the inhibition was 60.7% (active). Then `Cc1cc(C(=O)Nc2ccc(N3CCOCC3)cc2)c2ccccc2n1`, with 6.1%. Then `OCCCNC(=S)Nc1ccc2nc(-c3ccccn3)c(-c3ccccn3)nc2c1`, with 56.9% (active); and `CCOC(=O)C1CCCN(Cc2cc(=O)oc3cc(C)ccc23)C1` (stereo not drawn), with -10.2%; and `Cc1ccc(N2CCN(CC(O)COc3ccc([N+](=O)[O-])cc3)CC2)cc1` (stereo not drawn), with -2%. To `COc1ccc(OC)c(NC(=O)CN2C(=O)C3(OCCCO3)c3ccccc32)c1` belongs 11%.

Consider `Cc1ccc(C(=O)N/N=C/c2ccc(-c3ccccc3[N+](=O)[O-])o2)cn1`, for which the inhibition is 52.2% (active). Take `Cc1ccc(NCc2ccccc2O)c(C)c1`: the inhibition is 2.8%.

On to `O=C1CNC(=O)N1CC(O)Cn1c2ccccc2c2ccccc21` (stereo not drawn), for which the inhibition was 5.5%.

As for `COc1ccc(/C=C/C(=O)OCC(=O)Nc2c(C)cccc2C)cc1`, the inhibition was -7.6%. Then `Cc1ccccc1NC(=S)NC1CC2CCC(C1)N2Cc1ccco1` (stereo not drawn), with -0.8%; and `Cc1cc(SCC(=O)N/N=C/c2ccc(O)c(O)c2O)c(C)cc1Br`, with 79.9% (active); and `CC(C)(C)N(CC#CCC(O)(c1ccccc1)C1CCCC1)CCO` (stereo not drawn), with 30.4%. Take `O=c1cnnc(Nc2cccc(C(F)(F)F)c2)[nH]1`: the inhibition is -10.6%.

`CC(NC(=O)c1sc2cc([N+](=O)[O-])ccc2c1Cl)C(C)(C)C` (stereo not drawn): the inhibition was 57.2% (active). With `CC(C)c1ccc(C2CC(=O)N3CN(Cc4ccco4)CSC3=C2C#N)cc1` (stereo not drawn), the inhibition is 52.6% (active). Then `CCN(CC)S(=O)(=O)c1ccc(NC(=O)C2CCCN(C(=O)c3ccc(Cl)cc3)C2)cc1` (stereo not drawn), with 14.2%. For the compound `Cc1nnc(SCC(=O)Nc2ccc3c(c2)OCCO3)n1N`, the inhibition was 11.3%.

On to `Cc1ccc(C(C(=O)NC2CCCCC2)N2CCC3(CC2)OCCO3)cc1` (stereo not drawn), for which the inhibition is 1.6%. Then `O=C(COc1cccnc1[N+](=O)[O-])N1CCN(S(=O)(=O)c2ccccc2)CC1`, with 12.8%; and `CCOC(=O)c1sc(NC(=O)c2ccc(Br)o2)cc1C`, with 11.7%.

Broadly, the inhibition is the drop in the measured response relative to a control, in per cent.
